# Results as given in PubChem BioAssay AID588591 (National Center for Advancing Translational Sciences (NCATS), 2011).
# Hit rate of the full screen: of about 390,000 compounds, about 4,700 (1.2%) were called active. Entries that show only a call come without a potency. Another 4% or so got no clear call; they are omitted. Calls come from the whole dose curve; as a rule, active = well fitted inhibition curve with a large enough effect; inconclusive = small, poorly fitted or top-dose-only effect, or another doubt; inactive = no such curve, though single readings can be large or run the other way. The sample as a whole holds a higher share of actives than the screen did.
# Target: DNA polymerase eta (Homo sapiens) (UniProt Q9Y253)
# Sequence (Q9Y253 whole entry, looked up): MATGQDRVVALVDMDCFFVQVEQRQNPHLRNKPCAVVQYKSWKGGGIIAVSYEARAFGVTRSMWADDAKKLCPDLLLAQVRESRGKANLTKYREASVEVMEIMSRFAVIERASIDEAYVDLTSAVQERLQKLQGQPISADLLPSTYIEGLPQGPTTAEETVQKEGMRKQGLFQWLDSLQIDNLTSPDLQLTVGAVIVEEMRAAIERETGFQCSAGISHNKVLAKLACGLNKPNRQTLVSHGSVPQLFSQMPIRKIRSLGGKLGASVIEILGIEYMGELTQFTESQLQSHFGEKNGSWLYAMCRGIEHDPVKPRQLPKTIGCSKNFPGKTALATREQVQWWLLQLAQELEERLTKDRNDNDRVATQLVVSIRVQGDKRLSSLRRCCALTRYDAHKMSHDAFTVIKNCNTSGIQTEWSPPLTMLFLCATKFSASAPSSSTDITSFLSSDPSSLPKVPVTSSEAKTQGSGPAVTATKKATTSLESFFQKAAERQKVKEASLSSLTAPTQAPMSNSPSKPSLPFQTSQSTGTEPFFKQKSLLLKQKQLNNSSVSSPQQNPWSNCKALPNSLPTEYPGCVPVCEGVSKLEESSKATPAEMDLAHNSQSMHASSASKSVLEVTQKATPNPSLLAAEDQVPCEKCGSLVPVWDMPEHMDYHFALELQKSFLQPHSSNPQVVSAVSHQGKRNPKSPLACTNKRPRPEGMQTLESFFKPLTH
# Test: qHTS for Inhibitors of Polymerase Eta
# Conditions: recombinant Pol eta, fluorescent DNA replication assay; series mostly up to 114 µM
# How it was run: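 Pol eta at 10 nM preincubated with compounds 15 min at room temperature; reaction started with fluorescent substrate (50 nM final) and read kinetically at 0 and 10 min.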
# Potency is the fitted concentration of half-maximal effect.
row,SMILES,Potency
1,CCc1ccc2ncc3c(-c4ccc(C)cc4)nn(CC(=O)NCc4ccccc4)c3c2c1,inactive
2,Cc1cc(=O)c2cc(C(=O)Nc3cccc(C)c3C)ccc2[nH]1,inactive
3,O=C(O)c1cccc(N=NN2CCCCCC2)c1,inactive
4,CC1CCN(c2ccc(S(=O)(=O)Nc3cc(C(=O)O)cc(C(=O)O)c3)cc2[N+](=O)[O-])CC1,22.4 µM (active)
5,Cc1ccc2oc(=O)c3cnn(CC(=O)N4CCN(c5cccc(Cl)c5)CC4)c3c2c1,inactive
6,O=C(CN1CCSc2ccccc21)N1CCN(c2ccccc2)CC1,inactive
7,Cc1cccc(NC(=O)C2CCN(C(=O)NC3CCCCC3)CC2)c1,inactive
8,C#CCOCCOCCOCCNc1nc(N2CCN(C(=O)C([C@@H](C)CC)n3cc(C(N)COC(=O)C(F)(F)F)nn3)CC2)nc(N2CCN(C(=O)[C@H](Cc3ccc(O)cc3)n3cc(C(N)[C@H](C)CC)nn3)CC2)n1 (stereo not given in full),inactive
9,Cc1c(OC(C)C(=O)N[C@@H](Cc2ccccc2)C(=O)O)ccc2c3c(c(=O)oc12)CCCC3 (stereo not given in full),inactive
10,COc1ccccc1C(=O)OCC(=O)NCCNC(=O)COC(=O)c1ccccc1OC,inactive
11,Cc1ccc(Cl)cc1NC(=O)COC(=O)C1CCCCC1,inactive
12,COc1cc(NC(=O)CCn2nc(C)cc2C)cc(OC)c1OC,inactive
13,Cc1ccc(-n2ncc3c(=O)n(Cc4cccc(C(F)(F)F)c4)cnc32)cc1C,inactive
14,N#Cc1c(-c2cccs2)nc(SCC(=O)c2ccc(Br)cc2)[nH]c1=O,35.5 µM (active)
15,Oc1c(C(c2ccccc2Cl)N2CCOCC2)sc2nc(-c3ccco3)nn12 (stereo not given),inactive
16,O=C(/C=C/c1ccc([N+](=O)[O-])o1)NNC(=O)c1ccc(F)cc1,79.4 µM (active)
17,CC(=O)c1cc(C#N)c(SCC(=O)Nc2nccs2)nc1C,inactive
18,Cc1ccc(Cl)cc1NC(=O)Cc1ccc(-n2c(C)nc3cccnc32)cc1,inactive
19,CCSc1nnc(NC(=O)c2cc(=O)c3cc(C)c(C)cc3o2)s1,inactive
20,CC(Oc1ccccc1)C(=O)Nc1oc(-c2ccco2)c(-c2ccco2)c1C#N (stereo not given),20 µM (active)
21,COc1cc(Cl)c(NC(=O)C(NS(=O)(=O)c2cccs2)C(C)C)c(OC)c1 (stereo not given),inactive
22,COc1ccc(N(C)C(=O)C2CCN(S(=O)(=O)c3cc(Br)cc4c3N(C(C)=O)CC4)CC2)cc1,inactive
23,NS(=O)(=O)c1ccc2nc(NC(=O)CS(=O)(=O)c3ccc(F)cc3)sc2c1,79.4 µM (active)
24,O=c1c2ccccc2n(Cc2cccc(Cl)c2)c(=O)n1Cc1ccccc1,inactive
25,O=C(CC1C(=O)N(c2ccccc2)C(=O)N1CCc1cccs1)Nc1ccc(F)cc1 (stereo not given),inactive

row,SMILES,Potency
1,Cc1ccc(NC(=O)c2cc3cc(C)ccc3n2C)cc1,inactive
2,COc1ccc(Cn2ccc3nc(C)c(C(=O)Nc4ccc(C)c(F)c4)cc3c2=O)cc1,inactive
3,Cc1ccc(NC(=O)Cn2cnc3nc4c(cc3c2=O)CCCC4)cc1Cl,inactive
4,COc1ccccc1NC(=O)CN1C(=O)c2ccccc2Sc2ccc(C(=O)N3CCCC3)cc21,79.4 µM (active)
5,CCOc1ccc(NC(=O)c2ccc(NC(=O)COC(=O)c3ccc(NC(=O)CC#N)cc3)cc2)cc1,1.26 µM (active)
6,COc1ccc(C)cc1NC(=O)CN1c2cccc3cccc(c23)S1(=O)=O,inactive
7,Cc1cccc(NC(=O)NC2(C)CCS(=O)(=O)C2)c1 (stereo not given),inactive
8,NC(=O)CSc1nnc(NC(=O)c2ccc(Br)o2)s1,20 µM (active)
9,O=C(O)c1ccc(Nc2nc(-c3ccccc3)c3cc(Br)ccc3n2)cc1,inactive
10,Cc1ccc(OCC(=O)Nc2ccc3oc(=O)ccc3c2)cc1C,inactive
11,Cc1cc(F)ccc1NC1(c2ccccc2)C(=O)c2ccccc2C1=O,inactive
12,COc1ccccc1-n1c(C)nc2cc(C(=O)NCc3ccc4c(c3)OCO4)ccc21,inactive
13,Cc1ccccc1CSc1nc(-c2ccccc2)nc2c1Cc1c(CO)cnc(C)c1O2,inactive
14,CCN(CC)c1ccc(NC(=O)CN2CCN(CC(=O)Nc3ccc(Cl)cc3)CC2)cc1,inactive
15,Cc1ccc(NS(=O)(=O)c2ccc3c(c2)n(C)c(=O)c(=O)n3C)c(C)c1,inactive
16,COC(=O)c1ccccc1NC(=O)C(Cc1ccccc1)N1Cc2ccccc2C1=O (stereo not given),inactive
17,O=C(CSc1cn(CC(=O)N2CCOCC2)c2ccccc12)Nc1ccccc1,inactive
18,COc1cc(/C=C/C(=O)OCC(=O)NC(=O)NCc2ccccc2)ccc1OCC#N,inactive
19,COc1ccc(CNC(=O)CSc2n[nH]c(-c3ccc(F)cc3)n2)cc1,inactive
20,O=C(COC(=O)c1ccc([N+](=O)[O-])o1)NC12CC3CC(CC(C3)C1)C2,79.4 µM (active)
21,COc1cc(OC)c(NC(=O)N2CC3CCCN3c3ccccc32)cc1Cl (stereo not given),inactive
22,N#Cc1ccc(OCC(=O)Nc2nc(-c3ccccn3)cs2)cc1,22.4 µM (active)
23,CCOC(=O)c1c(S(=O)(=O)N2CCCC(C(=O)NCc3cccc(C)c3)C2)c(C)n(C)c1C (stereo not given),inactive
24,Cc1cc(C(=O)N/N=C/c2ccc(O)c([N+](=O)[O-])c2)c(C)n1-c1ccc(F)cc1,8.91 µM (active)
25,O=C(NCc1ccco1)c1sc2cccc(F)c2c1Cl,inactive

row,SMILES,Potency
1,CCOC(=O)/C=C/c1ccc(C(F)(F)F)cc1S(=O)(=O)NC(C)(C)C,inactive
2,Cc1ccc(F)cc1NC(=O)CCSc1nc(-c2ccco2)cc(C(F)(F)F)n1,inactive
3,COc1ccccc1OCC(=O)Nc1nnc2n1CCS2,inactive
4,CCOC(=O)c1ccc(CN(Cc2ccccc2)S(=O)(=O)c2ccc(Cl)cc2)cc1,inactive
5,CC1CCN(S(=O)(=O)c2ccc3c(ccn3CCC(=O)NCc3ccc(N(C)C)cc3)c2)CC1,inactive
6,Cc1ccccc1Nc1nn2c(=O)c3ccc(C(=O)NCCc4ccc(Cl)cc4)cc3nc2s1,inactive
7,O=c1n(Cc2cccc(C(F)(F)F)c2)c2ccccc2c2nc(-c3ccccc3)nn12,inactive
8,COC(=O)c1sc(-c2ccc(C(C)(C)C)cc2)cc1NC(=O)/C=C/C(=O)O,79.4 µM (active)
9,CCOC(=O)c1ccc(NC(=O)C2CCN(S(=O)(=O)c3ccc4c(c3)CCCC(=O)N4)CC2)cc1,inactive
10,O=C(CC1CCCCC1)NCc1ccco1,inactive
11,Cc1ccc(N(CC(=O)NCc2ccc(Cl)cc2)S(=O)(=O)N(C)C)cc1,inactive
12,CCCC(=O)N1CCN(c2nc3c(OC)ccc(C)c3s2)CC1,inactive
13,COc1ccc(N2C(=O)CC(Nc3ccc(F)cc3)C2=O)c([N+](=O)[O-])c1 (stereo not given),inactive
14,COc1ccc(CCNC(=O)c2ccc(CSCc3ccc(C)cc3)o2)cc1OC,inactive
15,CCOc1ccccc1Nc1nnc(SCc2ccc(C(=O)OC)o2)s1,inactive
16,Cc1ccccc1NC(=O)Cn1c(=O)n(CCc2ccccc2)c(=O)c2ccccc21,inactive
17,O=C(COc1ccc(Cl)cc1)N(Cc1ccco1)Cc1ccco1,inactive
18,Cc1ccc(C(=O)N/C(=C\c2ccco2)C(=O)N2CCSCC2)cc1C,inactive
19,COc1cccc(NC(=O)N(Cc2cn(C)c3ccccc23)C2CCCCCC2)c1,inactive
20,COc1ccc(C(=O)Nc2cccc(/C=C(/CCC(=O)O)c3nc4ccccc4s3)c2)cc1,39.8 µM (active)
21,COc1ccc(C2(Nc3cccc(F)c3)C(=O)c3ccccc3C2=O)cc1,inactive
22,CC1=NN(c2ccc(Cl)c(C(=O)O)c2)C(=O)/C1=C/c1ccc(-c2ccccc2[N+](=O)[O-])o1,20 µM (active)
23,CCCCOC(=O)CSc1ncnc2sc3c(c12)CCC(C)C3 (stereo not given),inactive
24,CCCCN(C)S(=O)(=O)c1ccc(C(=O)Nc2sc3c(c2C(N)=O)CC(C)(C)NC3(C)C)cc1,inactive
25,Cc1ccc(/C=C(\C#N)C(=O)Nc2cc(C)ccc2C)cc1,inactive

row,SMILES,Potency
1,O=C(O)c1ccc(NS(=O)(=O)c2ccc3c(c2)C(=O)c2cc(S(=O)(=O)Nc4ccc(C(=O)O)cc4)ccc2-3)cc1,39.8 µM (active)
2,COc1ccc(Cn2c(=O)c3oc4ccccc4c3n(CC(=O)Nc3ccc(F)cc3F)c2=O)cc1,inactive
3,Cc1nnc(SCC(=O)NCc2cccs2)[nH]c1=O,inactive
4,COc1cc(OC)c(C2C=C(C(=O)O)Nc3ncnn32)cc1OC (stereo not given),inactive
5,COc1ccccc1C(=O)N/C(=C/c1ccc2c(c1)OCO2)C(=O)Nc1cccc(C(=O)O)c1,inactive
6,CCc1cccc(NC(=O)CSc2nccn2C)c1,inactive
7,O=C(C1=C(O)C(=O)N(CCOCCO)C1c1ccccn1)c1cccs1 (stereo not given),inactive
8,COCCCn1c(Cc2csc(Nc3cccc(Cl)c3)n2)nnc1SCC(=O)OC1CCCCC1,7.94 µM (active)
9,O=C(CS(=O)(=O)c1cccc2nsnc12)N1CCN(c2cccc(Cl)c2)CC1,inactive
10,CCOc1ccccc1C(=O)NCC(c1ccc(N(C)C)cc1)N1CCCC1 (stereo not given),inactive
11,CCN(CC)c1ccc(NC(=O)Cn2nc3c(cc2=O)CCCC3)c(C)c1,inactive
12,COc1ccccc1CNC(=O)c1ccc(CS(=O)c2ccccc2Cl)o1 (stereo not given),inactive
13,COc1ccc(NC(=O)/C(C#N)=C\c2cc(OC)c(OCc3ccc(C(=O)O)cc3)cc2Br)cc1,50.1 µM (active)
14,Cc1ccc(Oc2c(C(F)(F)F)oc3c(CN4CCCCC4)c(O)ccc3c2=O)cc1,inactive
15,COc1cccc(-n2ccn(CC(=O)NCc3ccc(C)cc3)c(=O)c2=O)c1,inactive
16,CCN(C(=O)COC(=O)/C=C/c1nc2ccccc2s1)C1CCS(=O)(=O)C1 (stereo not given),inactive
17,Cc1ccc(NC(=O)c2ccc3[nH]c(C)cc(=O)c3c2)c(C)c1,inactive
18,CCNC(=O)c1sccc1-n1cccc1,inactive
19,CCN1C(=O)c2ccccc2Sc2ccc(NC(=O)Cc3ccc(OC)cc3)cc21,inactive
20,CCS(=O)(=O)N1CCc2cc(C(=O)NCc3ccc(OC)cc3)ccc21,inactive
21,O=C(CC1Oc2ccc(Cl)cc2NC1=O)NCc1ccccc1 (stereo not given),inactive
22,O=C1c2cccc3cccc(c23)N1CN1CCN(c2ccccn2)CC1,inactive
23,Cc1cccc(NC(=O)CSCC(=O)Nc2nnc(C3CC3)s2)c1,inactive
24,O=C(O)C(c1ccccc1)N1C(=O)/C(=C\c2ccc(-c3cccc(Cl)c3)o2)SC1=S (stereo not given),44.7 µM (active)
25,Cc1cccc(NC(c2cccc(F)c2)c2ccc3ccc(C)nc3c2O)n1 (stereo not given),inactive
